Vaccinia pol inh – vaccinia E9 polymerase processive synthesis inhibitors, primary screen, biochemical, absorbance; in vitro processive DNA synthesis, absorbance read-out; active compounds read low; normalized absorbance, % (test concentration not listed); actives 0.94% (n = 46,000); AID 493162, 2011; in the data active means normalized absorbance mostly below about 85%, no sharp cut-off; inactive means mostly above about 86%
* = called active by the depositor. Shown is part of a subset that was picked to be rich in hits.

SMILES	Vaccinia pol inh
O=C(/C=C/c1ccc(-c2cccs2)s1)N1CCSCC1	95
CC[n+]1ccc(C)c2ccccc21	99
CCCCC(CC)CN=C(N)NC(N)=NCCCCCCN=C(N)NC(N)=NCC(CC)CCCC (stereo not given)	27*
CCn1c2ccccc2c2cc(/C=N/n3cnnc3)ccc21	61*
Cc1ccc(C(=O)NCCN(C)C)cc1NC1=NC2CS(=O)(=O)CC2S1 (stereo not given)	97
CCN1CCCC1CNc1nc2ccc(Cl)cc2n2cnnc12 (stereo not given)	88
CCN(CC)Cn1nc2c3c(cccc3c1=O)-c1ccccc1-2	57*
Cn1nc(-c2ccccc2)c(C(O)c2cccs2)c1Cl (stereo not given)	90
COC(=O)c1cccc(NC(N)=S)c1	97
CCOc1ccc(C=Nc2ccc3sc(C)nc3c2)cc1	100
O=c1ccn(CN2CCCCC2)c(=O)n1CN1CCCCC1	100
Oc1ccc(Cl)cc1Sc1cc(Cl)ccc1O	77*
CCOc1ccc2c(c1)C1C=CCC1C(c1ccc(C(=O)OC)cc1)N2 (stereo not given)	105
COc1cc2nc(-n3nc(C)cc3C)n3nc(-c4ccccc4)nc3c2cc1OC	93
CCSC1=C(C#N)C(=N)n2c1cc1c2CCCC1	82
Cc1ccc(C(=O)CSc2ncnc3sc(C)c(C)c23)cc1	101
Oc1c(Cl)cc(Cl)cc1Sc1cc(Cl)cc(Cl)c1O	60*
COc1cc(/C=C2\SC(=S)N(C(C(=O)O)C(C)C)C2=O)cc(OC)c1O (stereo not given)	100
O=C(SC1=NCCc2ccccc21)c1ccccc1	97
O=C(C[n+]1cccc(C(=O)Nc2ccccc2)c1)c1ccc(N2C(=O)c3ccccc3C2=O)cc1	101
CC1=NN(c2cccc(C(=O)O)c2)C(=O)/C1=C/c1ccc(-c2cccc(Cl)c2C)o1	51*
CCc1ccccc1NS(=O)(=O)c1ccc2c(c1)CC(C)N2C(=O)C1CC1 (stereo not given)	95
CN1CCN(c2ccc(Nc3ccnc4cc(Cl)ccc34)cc2Cl)CC1	100
N#Cc1c(N)nc(SCc2ccccc2)c(C#N)c1-c1ccccc1	83*
Cc1ccc(/C=C2\SC(=O)NC2=O)o1	83
SMILES	Vaccinia pol inh
O=C(CSc1ccccc1Cl)c1cccs1	104
O=C(CCCC(=O)c1ccccc1)Nc1ncn[nH]1	73*
CCc1ccc(/C=C2/C(=O)N(c3ccccc3)N=C2C)cc1	92
O=C(NCC1CCCO1)c1cn(-c2ccccc2)nc1-c1ccc(Cl)cc1 (stereo not given)	100
O=C1/C(=C/C=C/c2ccccc2)SC(=S)N1c1cccc(F)c1	100
CC(C)Sc1nnc(NC(=O)c2cc(Br)ccc2Cl)s1	101
COc1ccc2cc3cc(C(=O)NCCN(C)C)oc3nc2c1	40*
COc1ccc2c(=O)c(-c3ccc4c(c3)OCCO4)coc2c1	94
CCOC(=O)c1cnc2c(ccc3ccccc32)c1NCCOC(=O)C(C)(C)C	100
O=C(C[n+]1ccccc1)Nc1ccc(C(=O)O)cc1	100
CS[C@H](C)[C@H](OC(C)=O)C(=O)N(C)CCN(C)C (tested in a mixture with another compound)	15*
NS(=O)(=O)c1ccc2nc(NC(=O)C3CCCCC3)sc2c1	99
CCN(CC)c1cc(-c2cccs2)nc(SCC(=O)c2cccs2)c1C#N	100
C[n+]1ccn(-c2ccccc2C#N)c1	90
COc1ccc(C(C)(C)C)cc1NC(=O)COC(=O)C1CCC1	89
O=C(NCc1cccs1)c1ccccc1NC(=O)C(F)(F)F	100
O=C(/C=C/c1ccco1)/C=C/c1ccco1	8.6*
COc1ccc(-c2nc3ccccc3n2C(=O)c2ccccc2C(=O)O)cc1	98
CN(C(=O)COC(=O)c1c(F)cccc1Cl)C1CCCCC1	95
Cc1ccc2oc(=O)c3cc(C(=O)NCCN4CCCCC4C)sc3c2c1 (stereo not given)	62*
O=C(Cn1ccn(-c2ccccc2)c(=O)c1=O)c1ccc(F)cc1	114
Cc1ccsc1C(=O)OCC(N)=O	108
CN1CCN(CCNC(=O)c2cc3c(=O)n(C)c4ccccc4c3n2C)CC1	62*
COC(=O)CNC(=O)c1cc2c(=O)[nH]c3ccccc3c2s1	97
Cc1ccc(C(=O)NCc2ccc3c(c2)cc(C)n3C)cc1	104
SMILES	Vaccinia pol inh
Cc1ccc2nc(NC(=O)c3ccccc3C(=O)O)sc2c1	91
Cc1cc(C)cc(OCC(O)CNC(C)(C)C)c1 (stereo not given)	102
CCOC(=O)c1cnc2c(ccc3ccccc32)c1NCC(C)C	100
CCN(Cc1ccccc1)c1ccc(C2C3=C(CCCC3=O)Nc3[nH]c(=O)[nH]c(=O)c32)cc1 (stereo not given)	102
COc1ccc(CNS(=O)(=O)N(C)C)cc1	99
Cc1cn(C2CC(NC(=O)C(C)(C)C)C(CO)O2)c(=O)[nH]c1=O (stereo not given)	96
O=C1Nc2ccccc2/C1=C\C1=Cc2ccccc2OC1	92
Brc1ccccc1C=Nc1cccc2cnccc12	81
O=C(NC(Cc1nc2ccccc2n1CCO)c1ccccc1)c1ccccc1 (stereo not given)	107
COc1cccc(C=Nc2cccc(C(=O)O)c2C)c1O	94
Cc1nc2ccccn2c1-c1ccnc(=S)[nH]1	98
CN(C1CCCCC1)S(=O)(=O)c1ccc(C(=O)Nc2nccs2)cc1	88
CCOC(=O)c1c(NC(=O)CSc2ncccn2)sc2c1CCC2	100
CCOC(=O)c1ccc(N2N=C(C(F)(F)F)/C(=C/C=C/c3ccco3)C2=O)cc1	100
CC1CCCCC1NC(=O)c1cc2c(s1)CSC2 (stereo not given)	99
O=C(Cn1cnc2scc(-c3ccccc3)c2c1=O)N1CCCCC1	99
Cc1ccc(C2C=C(c3ccc(C(C)C)cc3)Nc3ncnn32)cc1 (stereo not given)	99
O=C1c2ccccc2C(=O)c2oc(-c3ccc(F)cc3)nc21	74
CC(C)N(C(=O)c1sc2ccccc2c1Cl)C(C)C	102
FC(F)(F)c1ccccc1CNCC1NCCc2ccccc21 (stereo not given)	101
Cc1ccc2oc(=O)c3cc(C(=O)N4CCN(c5ccc(F)cc5)CC4)sc3c2c1	101
Cc1c(Sc2ccc(Cl)cc2)cnn1C(=O)Nc1cccc(C(F)(F)F)c1	71*
CC1=C(/C=C/C(C)=C/C=C/C(C)=C\C(=O)O)C(C)(C)CCC1	29*
Cc1cc(C(=O)CC#N)c(C)n1-c1ccccc1F	105
COc1ccc(C=Nc2ccccc2Sc2c(C)n[nH]c2C)cc1	105
SMILES	Vaccinia pol inh
O=C(c1c[nH]c2ccccc12)N1CCCC1	94
CCC(C)C1COC(c2cccn2Cc2c(C)cc(C)cc2C)=N1 (stereo not given)	105
CC(C)CS(=O)(=O)C1=NN2C(=N)/C(=C\c3ccc(N(C)C)c(Br)c3)C(=O)N=C2S1	99
CCN1CN=C(SCc2cccc(C#N)c2)NC1	69
CCOC(=O)c1cnc2c(ccc3ccccc32)c1NC1CC(C)(C)NC(C)(C)C1	58*
NS(=O)(=O)c1ccc(Cl)cc1Sc1ccccc1C(=O)O	86
CCC/C(O)=C1/C(=O)CC(c2ccccc2)CC1=NCc1ccccc1 (stereo not given)	94
CCCCN1CCN(c2nc(-c3ccccc3)c3cc(C)ccc3n2)CC1	100
Cc1ccc2oc(=O)c3cc(C(=O)Nc4ccc5c(C)cc(=O)oc5c4)sc3c2c1	104
CO/N=C(/C(=O)NC1C(=O)N2C(C(=O)O)=C(COC(N)=O)CSC12)c1ccco1 (stereo not given)	95
Cc1ccc(C)c(SCC(=O)OCC(=O)c2ccc(F)cc2)c1	98
NNc1nc2cc3c(cc2s1)OCCO3	52*
COC(=O)C1=C(Nc2ccc(C)cc2)CC(C)(O)C(C(=O)OC)C1c1ccc(Br)cc1 (stereo not given)	102
CCC(=O)c1cc(Cl)cc(Cl)c1O	97
Cc1cc(Nc2ccccc2)nc(Nc2ccccc2)n1	100
CCOC(=O)c1cnc2ccccc2c1Cl	100
